# Measurements published in PubChem BioAssay (NCATS).
# Inconclusive results are not listed. Entries that show only a call come without a potency. Active and inactive are the calls of the source. Unless noted, the call rests on the fitted dose curve; in most records, active means well fitted curve in the direction sought with a large enough effect; inconclusive means small, poorly fitted or top-dose-only effect, or another doubt; inactive means no such curve, though single readings can be large; an effect the other way counts as inactive or inconclusive.
# Assays:
# [1] = molecular target: Chromobox protein homolog 1 (Homo sapiens) (UniProt P83916); assay: qHTS Validation Assay for Inhibitors of HP1-beta Chromodomain Interactions with Methylated Histone Tails (AID 488953); details: HP1-beta chromodomain / methylated histone peptide binding assay; series mostly up to 114 µM;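 further: loss of AlphaScreen luminescence from HP1-beta binding biotinylated H3K9me3 peptide; nearly all actives have a fitted effect of over 50% in size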
# Chain of Chromobox protein homolog 1 (Homo sapiens) (P83916 whole entry, looked up): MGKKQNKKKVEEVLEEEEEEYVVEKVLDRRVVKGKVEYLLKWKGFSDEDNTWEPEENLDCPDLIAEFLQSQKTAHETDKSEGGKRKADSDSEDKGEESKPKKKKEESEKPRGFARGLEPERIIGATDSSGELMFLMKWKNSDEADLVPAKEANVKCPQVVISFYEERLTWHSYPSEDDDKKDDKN
# How it was run: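 AlphaScreen proximity signal from streptavidin donor and nickel chelate acceptor beads (final 10 ug/mL) after 30 min dark incubation. Compounds had 30 min at room temperature with preformed complex of 50 nM HP1-beta and 50 nM b-H3(1-18)K9me3 in PBS pH 7.4 with 0.01% Tween-20.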
# [2] = molecular target: Methanococcus maripaludis chaperonin (MmCpn) (UniProt Q6LX38); assay: High-Throughput Screening for Modulators of Cytosolic Chaperonin Activity: MmCpn Primary Screen (AID 488978); details: Purified MmCpn ATPase activity, ADP HTRF detection, 10 min; series mostly up to 76.9 µM;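 further: 50 nM MmCpn enzyme hydrolysing 30 µM ATP at 37 °C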
# How it was run: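 Steps: chaperonin 50 nM final; add compound, 5 min RT; start with ATP, 30 uM final; hold 10 min at 37C; add ADP Transcreener HTRF reagent, 5 min; read ex 320, em 590 and 665 nm.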
# [3] = molecular target: Thyrotropin receptor (Homo sapiens) (UniProt P16473); assay: qHTS Assay for Antagonists of the Thyroid Stimulating Hormone Receptor (AID 488980); details: TSHR-expressing cells, cAMP antagonist read-out; series mostly up to 57.5 µM
# Chain of Thyrotropin receptor (Homo sapiens) (P16473 whole entry, looked up): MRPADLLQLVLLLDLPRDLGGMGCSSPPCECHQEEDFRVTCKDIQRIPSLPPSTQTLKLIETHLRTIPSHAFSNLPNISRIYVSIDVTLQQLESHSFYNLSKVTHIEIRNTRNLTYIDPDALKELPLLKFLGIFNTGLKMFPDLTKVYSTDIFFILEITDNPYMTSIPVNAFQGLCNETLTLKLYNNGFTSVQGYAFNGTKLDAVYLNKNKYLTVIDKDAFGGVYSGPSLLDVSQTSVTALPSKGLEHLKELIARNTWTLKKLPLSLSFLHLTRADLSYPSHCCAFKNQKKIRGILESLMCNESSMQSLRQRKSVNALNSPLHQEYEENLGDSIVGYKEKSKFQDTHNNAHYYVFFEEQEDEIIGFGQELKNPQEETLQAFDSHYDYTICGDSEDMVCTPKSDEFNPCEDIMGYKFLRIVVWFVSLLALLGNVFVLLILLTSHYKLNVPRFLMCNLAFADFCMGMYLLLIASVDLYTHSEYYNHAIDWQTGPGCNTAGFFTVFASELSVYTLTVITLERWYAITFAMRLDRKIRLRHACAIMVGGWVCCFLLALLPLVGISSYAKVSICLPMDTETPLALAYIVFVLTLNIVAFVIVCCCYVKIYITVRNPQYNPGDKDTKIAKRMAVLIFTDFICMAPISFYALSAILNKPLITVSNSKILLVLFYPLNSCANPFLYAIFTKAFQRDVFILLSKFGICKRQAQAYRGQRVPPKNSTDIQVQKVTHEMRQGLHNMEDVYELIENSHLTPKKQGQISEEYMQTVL
# How it was run: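 Readout is cAMP by HTRF competition between cellular cAMP and cAMP-d2 for a cryptate-labelled antibody. Antagonism was assessed in TSHR-transfected HEK293 cells stimulated with 4 nM TSH (EC80, final) in the presence of RO 20-1724.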
# [4] = molecular target: D(1A) dopamine receptor (Homo sapiens) (UniProt P21728); assay: HTS Assay for Allosteric Agonists of the Human D1 Dopamine Receptor: Primary Screen for Agonists (AID 488981); details: Inducible HEK293 T-REx D1 cells, calcium-flux fluorescence, 180 s kinetic; series mostly up to 41.8 µM
# Chain of D(1A) dopamine receptor (Homo sapiens) (P21728 whole entry, looked up): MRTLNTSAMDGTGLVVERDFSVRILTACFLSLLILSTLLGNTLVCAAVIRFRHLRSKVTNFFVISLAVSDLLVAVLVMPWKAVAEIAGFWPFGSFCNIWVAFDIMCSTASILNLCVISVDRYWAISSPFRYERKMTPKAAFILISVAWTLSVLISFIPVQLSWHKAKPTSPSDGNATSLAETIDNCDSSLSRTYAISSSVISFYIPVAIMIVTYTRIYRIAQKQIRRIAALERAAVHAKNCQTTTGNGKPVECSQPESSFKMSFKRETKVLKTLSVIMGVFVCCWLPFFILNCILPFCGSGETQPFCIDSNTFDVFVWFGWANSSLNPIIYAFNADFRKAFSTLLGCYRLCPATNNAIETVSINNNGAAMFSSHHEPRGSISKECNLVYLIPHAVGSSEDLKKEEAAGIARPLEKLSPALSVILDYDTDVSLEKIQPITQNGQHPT
# How it was run: (§1)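 Calcium flux in an inducible, force-coupled HEK293 Trex D1 line (overnight at 30 C): agonist mode is the 180 s kinetic read after compound; potentiator mode is the following 180 s read after dopamine at EC20.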
# [5] = molecular target: D(1A) dopamine receptor (Homo sapiens) (UniProt P21728); assay: HTS Assay for Allosteric Agonists of the Human D1 Dopamine Receptor: Primary Screen for Potentiators (AID 488982); details: HEK293 T-REx D1 inducible cells, calcium flux, kinetic fluorescence; series mostly up to 8.37 µM
# How it was run: as §1
# [6] = molecular target: D(1A) dopamine receptor (Homo sapiens) (UniProt P21728); assay: HTS Assay for Allosteric Agonists of the Human D1 Dopamine Receptor: Primary Screen for Antagonists (AID 488983); details: D1 receptor cell assay, antagonist mode, qHTS titration; series mostly up to 41.8 µM;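 further: calcium flux response to an EC80 dopamine challenge measured with no-wash dye; nearly all actives have a fitted effect of over 65% in size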
# How it was run: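 Calcium-flux read-out in inducible HEK293 T-REx cells expressing D1, dye-loaded 30–90 min at room temperature. Kinetic reads: 180 s after compound (agonist phase), then 180 s after an EC80 dopamine challenge.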
# [7] = Validation screen for small molecules that induce genotoxicity in human embryonic kidney (HEK293T) cells expressing luciferase-tagged ELG1 (AID 493106); details: luminescence; further: potency means the concentration at half of the fitted maximal effect
# How it was run: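 ELG1-luciferase reporter readout (ONE-Glo, 30 min, room temperature) after 16 hr compound treatment at 37 °C of HEK293T cells at 2,000 per well. Rising luminescence flags genotoxic stress.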
# [8] = molecular target: Thyrotropin-releasing hormone receptor (Homo sapiens) (UniProt P34981); assay: qHTS for Small Molecule Agonists and Allosteric Enhancers of Human TRH Receptor: Validation Screen for Agonists (AID 493127;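 active means calcium activation more than 3 SD above the typical response in the agonist read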;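 further: intracellular calcium rise by fluo-8 fluorescence before TRH EC20 addition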); details: TRH receptor agonist cell assay; at 2 µM; stronger effect = higher value
# Chain of Thyrotropin-releasing hormone receptor (Homo sapiens) (P34981 whole entry, looked up): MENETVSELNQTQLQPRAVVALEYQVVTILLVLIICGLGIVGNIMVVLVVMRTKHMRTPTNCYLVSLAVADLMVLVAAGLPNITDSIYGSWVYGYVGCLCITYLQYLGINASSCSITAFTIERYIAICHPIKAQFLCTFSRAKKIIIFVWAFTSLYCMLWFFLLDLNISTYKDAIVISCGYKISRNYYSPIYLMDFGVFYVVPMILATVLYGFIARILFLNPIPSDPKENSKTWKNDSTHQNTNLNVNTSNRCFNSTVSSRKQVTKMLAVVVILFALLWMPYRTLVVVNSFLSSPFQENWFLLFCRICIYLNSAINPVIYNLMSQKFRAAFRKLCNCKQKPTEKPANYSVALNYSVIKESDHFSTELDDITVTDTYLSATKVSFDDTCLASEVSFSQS
# How it was run: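 Compound-evoked intracellular calcium release in fluo-8-loaded TRHR cells, read kinetically on FDSS (Ex 480/Em 530, 1 s/cycle) after 23 nL pintool transfer. Agonist phase preceded 10 nM TRH EC20 addition.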
# [9] = Nrf2 qHTS screen for inhibitors: Validation (AID 493153; active means well fitted inhibition curve with a large enough effect in the main read-out, with a control signal flat, not every such curve was filed as active); details: A549 ARE-Fluc reporter, 18-24 h; viability change: measured here: cytotoxicity max response; luciferase luminescence, at 46.1 µM (top of the series)
# How it was run: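 Concentration-response on A549 ARE_Fluc reporter cells exposed 18-24 h at 37 C, 5% CO2. Cytotoxicity read first by CellTiter-Fluor fluorescence (Ex 405/Em 525), then Nrf2 inhibition by BugLite luminescence after 15 min.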
# [10] = qHTS for Inhibitors of Cell Surface uPA Generation: Validation Assay (AID 493164); details: mouse cells, plasminogen activation; series mostly up to 38.3 µM;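 further: RAW 264.7 macrophage cells exposed to compound for 18 h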
# How it was run: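 ATP-Lite luminescence read-out: ATP remains high when uPA activity-dependent LF translocation into the cytoplasm is blocked. RAW 264.7 cells, 18 h compound exposure at 37 C; 7-point titration, 2.45 nM to 38.3 uM final.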
# [11] = molecular target: Galactokinase (Homo sapiens) (UniProt P51570); assay: qHTS Validation Assay for Inhibitors of Human Galactokinase (GALK) (AID 493189); details: purified human GALK enzyme activity, qHTS 7-point titration; series mostly up to 57.5 µM
# Chain of Galactokinase (Homo sapiens) (P51570 whole entry, looked up): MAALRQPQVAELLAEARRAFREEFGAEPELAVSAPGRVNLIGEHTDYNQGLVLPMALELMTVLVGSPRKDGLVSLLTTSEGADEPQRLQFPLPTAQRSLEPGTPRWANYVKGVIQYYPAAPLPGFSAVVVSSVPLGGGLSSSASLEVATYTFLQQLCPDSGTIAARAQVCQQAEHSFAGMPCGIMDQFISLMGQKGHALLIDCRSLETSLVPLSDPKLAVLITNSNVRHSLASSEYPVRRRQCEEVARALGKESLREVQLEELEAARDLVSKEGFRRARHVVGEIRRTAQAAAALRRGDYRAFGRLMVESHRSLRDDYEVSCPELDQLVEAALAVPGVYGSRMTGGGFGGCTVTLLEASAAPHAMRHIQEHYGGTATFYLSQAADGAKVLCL
# How it was run: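 5 nM GALK / 100 uM galactose / 35 uM ATP, 20 mM HEPES pH8.0, 5 mM MgCl2, 60 mM NaCl, 1 mM DTT, 0.01% BSA (final). RT 1 h; Kinase-Glo Plus luminescence.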
# [12] = Validation screen for small molecules that induce DNA re-replication in SW480 colon adenocarcinoma cells (AID 504364); details: DNA re-replication phenotype (high-content imaging); series mostly up to 46.1 µM
# How it was run: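 Image-based DNA content read-out: Hoechst stain 40 min, total nuclear fluorescence intensity (ex 405 nm, em 500-530 nm) after 48 h compound exposure of 250 SW480 cells/well at 37 C, 5% CO2, versus DMSO vehicle.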
# [13] = molecular target: Peptidyl-prolyl cis-trans isomerase NIMA-interacting 1 (Homo sapiens) (UniProt Q13526); assay: qHTS Validation Assay to Find Inhibitors of Pin1 (AID 504536; active means well fitted inhibition curve with a large enough effect in the polarisation, with a control signal flat, not every such curve was filed as active; the % refers to the polarisation); details: Pin1 fluorescence polarization peptide binding assay; series mostly up to 57.5 µM
# Chain of Peptidyl-prolyl cis-trans isomerase NIMA-interacting 1 (Homo sapiens) (Q13526 whole entry, looked up): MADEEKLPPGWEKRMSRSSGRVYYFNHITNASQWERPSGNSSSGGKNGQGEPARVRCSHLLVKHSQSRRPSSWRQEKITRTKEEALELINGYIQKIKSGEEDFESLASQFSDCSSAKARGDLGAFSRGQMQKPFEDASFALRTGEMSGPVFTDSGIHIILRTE
# How it was run: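 Fluorescence polarization competition: compounds (titration) displace HiFluor-488-labeled Pin1-1b peptide from Pin1 (0.3 uM final) in pH 7.5 HEPES buffer with DTT, 10 min at room temperature; %Activity normalized to no-enzyme wells, curves fitted.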
# [14] = molecular target: Phosphoglycerate kinase, glycosomal (Trypanosoma brucei brucei) (UniProt P07378); assay: qHTS Validation Assay to Find Inhibitors of Phosphoglycerate Kinase (AID 504547); details: enzymatic PGK inhibition, coupled luminescence read-out; series mostly up to 57.5 µM
# How it was run: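 Luminescence end-point (Kinase-Glo Plus, 10 min) after a 60 min room-temperature coupled reaction. GAPDH at 100nM final supplies 1,3-BPG to PGK. Buffer: 100mM TEA pH 7.6, 5mM MgCl2, 0.01% Tween-20. Wells lacking PGK served as controls.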
# [15] = molecular target: Ubiquitin carboxyl-terminal hydrolase 1 (Homo sapiens) (UniProt O94782); assay: Inhibitors of USP1/UAF1: Pilot qHTS (AID 504865); details: purified USP1/UAF1, Ub-rhodamine cleavage fluorescence; series mostly up to 114 µM; further: nearly all actives have a fitted effect of over 35% in size; further: potency means the concentration at half of the fitted maximal effect
# Chain of Ubiquitin carboxyl-terminal hydrolase 1 (Homo sapiens) (O94782 whole entry, looked up): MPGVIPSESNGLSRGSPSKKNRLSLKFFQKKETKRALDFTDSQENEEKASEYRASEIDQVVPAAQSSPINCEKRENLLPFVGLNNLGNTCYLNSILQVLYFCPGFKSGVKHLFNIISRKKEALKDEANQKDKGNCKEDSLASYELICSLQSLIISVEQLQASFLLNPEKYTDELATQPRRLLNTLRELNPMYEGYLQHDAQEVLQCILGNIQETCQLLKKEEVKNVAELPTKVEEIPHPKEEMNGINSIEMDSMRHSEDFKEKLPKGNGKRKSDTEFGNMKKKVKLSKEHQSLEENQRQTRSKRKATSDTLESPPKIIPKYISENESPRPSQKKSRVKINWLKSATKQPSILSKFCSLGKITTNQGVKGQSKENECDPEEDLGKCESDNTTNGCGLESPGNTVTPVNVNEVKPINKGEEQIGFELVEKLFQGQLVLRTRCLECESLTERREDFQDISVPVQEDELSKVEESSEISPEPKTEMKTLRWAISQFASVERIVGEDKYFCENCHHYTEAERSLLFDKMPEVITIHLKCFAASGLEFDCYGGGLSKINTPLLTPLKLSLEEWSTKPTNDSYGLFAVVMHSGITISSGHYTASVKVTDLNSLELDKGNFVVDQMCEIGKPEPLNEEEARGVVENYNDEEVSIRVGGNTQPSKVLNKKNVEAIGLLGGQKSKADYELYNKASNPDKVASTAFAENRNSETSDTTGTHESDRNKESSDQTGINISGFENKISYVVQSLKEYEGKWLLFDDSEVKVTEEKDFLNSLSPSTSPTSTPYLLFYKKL
# How it was run: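 In 50mM HEPES pH 7.8 containing 0.5mM EDTA, 1mM TCEP, 0.1 mg/ml BSA and 0.01% Tween-20, 1nM USP1/UAF1 is exposed to compound for 15 min, then Ub-Rho (150nM final) is added and fluorescence is read over time.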
# [16] = qHTS for Inhibitors of ATXN expression: Validation of Cytotoxic Assay (AID 588349); details: cytotoxicity counter-screen for ATXN expression inhibitors, cell viability; series mostly up to 57.1 µM
# How it was run: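 Cytotoxicity counter-screen: ATP-based luminescent viability (CellTiter Glo) after 72 hr exposure of HEK293 cells to a compound titration at 37 degrees C.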
# [17] = qHTS for Inhibitors of ATXN expression: Validation (AID 588378); details: cell-based ATXN2 expression reporter assay, luminescence; series mostly up to 57.1 µM; further: nearly all actives have a fitted effect of over 75% in size
# How it was run: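 Compounds were pinned onto attached HEK293 cells carrying an ATXN2-firefly luciferase construct and incubated 24 hrs at 37 degrees C. Each well then received a fluorescent viability reagent followed by luciferase substrate for end-point luminescence.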
# [18] = molecular target: Transient receptor potential cation channel subfamily V member 1 (Homo sapiens) (UniProt Q8NER1); assay: HTS Assay for Compounds that Act as Enhancers of the Vanilloid Receptor 1 (AID 488979); details: TRPV1-expressing cells, enhancer of channel activity, stimulated with capsaicin at EC20; series mostly up to 41.7 µM
# Chain of Transient receptor potential cation channel subfamily V member 1 (Homo sapiens) (Q8NER1 whole entry, looked up): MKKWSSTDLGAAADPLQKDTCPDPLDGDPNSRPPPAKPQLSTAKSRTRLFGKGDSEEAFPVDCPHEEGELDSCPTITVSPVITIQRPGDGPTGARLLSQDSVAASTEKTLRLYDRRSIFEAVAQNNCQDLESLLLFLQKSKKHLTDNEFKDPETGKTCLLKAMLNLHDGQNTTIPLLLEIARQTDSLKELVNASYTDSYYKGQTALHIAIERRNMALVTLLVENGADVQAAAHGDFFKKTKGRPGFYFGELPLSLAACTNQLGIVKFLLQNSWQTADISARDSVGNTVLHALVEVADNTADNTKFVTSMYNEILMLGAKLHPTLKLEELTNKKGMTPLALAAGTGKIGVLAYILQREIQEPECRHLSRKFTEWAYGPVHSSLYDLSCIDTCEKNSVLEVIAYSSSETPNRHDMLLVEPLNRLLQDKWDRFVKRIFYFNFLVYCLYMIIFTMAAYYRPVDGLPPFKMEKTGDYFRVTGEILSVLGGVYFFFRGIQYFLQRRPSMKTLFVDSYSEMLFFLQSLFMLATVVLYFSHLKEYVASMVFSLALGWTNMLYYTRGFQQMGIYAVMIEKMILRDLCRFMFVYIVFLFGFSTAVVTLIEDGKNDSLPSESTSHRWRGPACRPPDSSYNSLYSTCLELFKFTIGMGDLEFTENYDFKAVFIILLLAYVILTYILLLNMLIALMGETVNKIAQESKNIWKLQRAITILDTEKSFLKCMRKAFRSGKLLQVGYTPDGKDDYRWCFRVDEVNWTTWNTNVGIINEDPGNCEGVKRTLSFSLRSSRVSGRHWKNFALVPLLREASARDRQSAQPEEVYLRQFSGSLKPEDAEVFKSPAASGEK
# How it was run: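 Calcium influx kinetics via Fluo-8 (480/520 nm) in TRPV1-expressing cells, 2000/well cultured overnight at 35.5C. Compound-alone read 3 min (agonist phase), followed by EC20 capsaicin challenge for 2 min (enhancer phase).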
# [19] = molecular target: Bile acid receptor (Homo sapiens) (UniProt Q96RI1); assay: qHTS assay for small molecule antagonists of farnesoid X receptor signaling (AID 588526; calls by dose curve); details: HEK293T FXR-UAS-bla, beta-lactamase ratio, antagonist mode; series mostly up to 76.7 µM
# Chain of Bile acid receptor (Homo sapiens) (Q96RI1 whole entry, looked up): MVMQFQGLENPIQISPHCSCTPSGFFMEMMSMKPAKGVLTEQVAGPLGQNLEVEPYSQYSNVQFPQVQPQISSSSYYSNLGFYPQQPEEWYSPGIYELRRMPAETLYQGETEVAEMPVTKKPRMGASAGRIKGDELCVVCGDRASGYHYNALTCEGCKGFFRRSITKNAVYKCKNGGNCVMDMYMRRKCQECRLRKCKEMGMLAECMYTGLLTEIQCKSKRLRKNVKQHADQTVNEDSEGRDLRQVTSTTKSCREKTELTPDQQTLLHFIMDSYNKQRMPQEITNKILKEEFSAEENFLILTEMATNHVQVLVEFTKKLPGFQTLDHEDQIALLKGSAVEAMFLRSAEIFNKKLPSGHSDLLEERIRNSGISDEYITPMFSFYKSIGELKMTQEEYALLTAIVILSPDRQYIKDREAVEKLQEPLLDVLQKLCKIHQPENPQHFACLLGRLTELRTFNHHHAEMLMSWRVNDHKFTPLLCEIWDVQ
# How it was run: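 Beta-lactamase reporter antagonist mode: HEK293T FXR-UAS-bla cells, titrated compound, CDCA stimulation, 16 h 37 C, CCF4 dye 2 h RT. Data normalized to CDCA 50 uM and DMSO; Hill-fit IC50.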
# [20] = molecular target: DNA dC->dU-editing enzyme APOBEC-3G (Homo sapiens) (UniProt Q9HC16); assay: qHTS for inhibitors of Vif-A3G interactions: Validation (AID 588379); details: Vif-A3G protein interaction assay; series mostly up to 46.1 µM
# Chain of DNA dC->dU-editing enzyme APOBEC-3G (Homo sapiens) (Q9HC16 whole entry, looked up): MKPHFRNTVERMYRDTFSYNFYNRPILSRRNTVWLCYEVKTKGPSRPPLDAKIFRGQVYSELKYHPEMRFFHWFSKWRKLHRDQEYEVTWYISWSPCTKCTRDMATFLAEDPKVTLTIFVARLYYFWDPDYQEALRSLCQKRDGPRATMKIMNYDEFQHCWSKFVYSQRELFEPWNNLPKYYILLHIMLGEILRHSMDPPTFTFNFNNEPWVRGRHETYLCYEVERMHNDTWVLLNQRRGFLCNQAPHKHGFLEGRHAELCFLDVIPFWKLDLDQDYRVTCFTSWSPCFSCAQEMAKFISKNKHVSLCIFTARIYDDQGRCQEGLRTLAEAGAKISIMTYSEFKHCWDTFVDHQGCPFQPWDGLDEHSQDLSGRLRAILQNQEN
# How it was run: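 Yellow fluorescence (Ex 488, Em 500-530) of Vif-coexpressing HeLa A3G-eYFP cells, scanned by Acumen cytometer, reports blocked A3G degradation. Cells plated at 700/well overnight at 37 deg C before compound addition, then a further overnight compound incubation at 37 deg C.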
compound,measurement,setting,value
O=c1c2ccccc2nc2n1CCc1c-2[nH]c2ccccc12,outcome,[1],inactive
same,outcome,[2],inactive
same,outcome,[3],inactive
same,outcome,[4],inactive
same,outcome,[5],inactive
same,outcome,[6],inactive
same,Potency,[7],8.2 µM (active)
same,activation,[8],-4.5% (inactive)
same,outcome,[9],inactive
same,viability change,[9],-3.53%
same,outcome,[10],inactive
same,outcome,[11],inactive
same,outcome,[12],inactive
same,outcome,[13],inactive
same,outcome,[14],inactive
same,Potency,[15],inactive
same,outcome,[16],inactive
same,outcome,[17],inactive
CC[C@H](CO)Nc1nc(NCc2ccccc2)c2ncn(C(C)C)c2n1,outcome,[18],inactive
same,outcome,[3],inactive
same,activation,[8],0.312% (inactive)
C[C@H]1C[C@@H]2[C@@H]([C@@H](O)C[C@@]3(C)[C@H]2CC[C@]3(O)C(=O)CO)[C@@]2(C)C=CC(=O)C=C12,Potency,[15],inactive
CC[C@@]1(O)C(=O)OCc2c1cc1n(c2=O)Cc2cc3cc(O)ccc3nc2-1,Potency,[15],inactive
O=C(O)CCCc1c[nH]c2ccccc12,outcome,[19],inactive
CC=CC1=C(C(=O)O)N2C(=O)[C@H](NC(=O)[C@H](N)c3ccc(O)cc3)[C@@H]2SC1,Potency,[15],inactive
CC1(C)O[C@@H]2C[C@@H]3[C@H]4C[C@@H](F)C5=CC(=O)C=C[C@]5(C)[C@@]4(F)[C@@H](O)C[C@]3(C)[C@]2(C(=O)CO)O1,Potency,[15],inactive
COC(=O)C[C@](O)(CCCC(C)(C)O)C(=O)O[C@@H]1C(OC)=C[C@]23CCCN2CCc2cc4c(cc2[C@H]13)OCO4,Potency,[15],inactive
same,outcome,[20],inactive
O=c1[nH]c(=O)n(C2CCCO2)cc1F (stereo not given),Potency,[15],inactive
COc1c(N2C[C@@H]3CCCN[C@H]3C2)c(F)cc2c(=O)c(C(=O)O)cn(C3CC3)c12,Potency,[15],inactive
Nc1ccn([C@@H]2O[C@H](CO)[C@H](O)C2(F)F)c(=O)n1,Potency,[15],inactive
COc1cc(C(=O)NS(=O)(=O)c2ccccc2C)ccc1Cc1cn(C)c2ccc(NC(=O)OC3CCCC3)cc12,Potency,[15],35.5 µM (active)
COC(=O)C1=C(C)NC(C)=C(C(=O)OCCN2CCN(C(c3ccccc3)c3ccccc3)CC2)C1c1cccc([N+](=O)[O-])c1 (stereo not given),Potency,[15],inactive
Nc1ccc(S(=O)(=O)Nc2ncccn2)cc1,Potency,[15],inactive
O=C(O)CO.[NH2-].[NH2-].[Pt+2],Potency,[15],inactive
